Rce1 inh = yeast Ras-converting enzyme inhibition; Q03530; yeast membranes, quenched prenylated peptide cleavage fluorescence; calls only; hit rate 0.27% among 290,000; AID 2563;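 active = fall in fluorescence gain of 50% or more versus controls, with final raw signal at or below 3038400; inconclusive = same 50% fall but final raw signal above 3038400; inactive = fall in fluorescence gain under 50%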;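 also: plate controls were neutral control wells for no effect and wells lacking membranes for full effect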
PLCb3 inh = inhibitors of human phospholipase C beta3. Purified PLC-beta3, fluorogenic substrate, fluorescence. Q01970. inhibition, % at 12.2 µM. hit rate 0.18% among 370,000; in the data active = inhibition above about 11%;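 also: 0% = median of compound wells on plate and 100% = full blocker control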
Target sequence (Q01970 whole entry, looked up): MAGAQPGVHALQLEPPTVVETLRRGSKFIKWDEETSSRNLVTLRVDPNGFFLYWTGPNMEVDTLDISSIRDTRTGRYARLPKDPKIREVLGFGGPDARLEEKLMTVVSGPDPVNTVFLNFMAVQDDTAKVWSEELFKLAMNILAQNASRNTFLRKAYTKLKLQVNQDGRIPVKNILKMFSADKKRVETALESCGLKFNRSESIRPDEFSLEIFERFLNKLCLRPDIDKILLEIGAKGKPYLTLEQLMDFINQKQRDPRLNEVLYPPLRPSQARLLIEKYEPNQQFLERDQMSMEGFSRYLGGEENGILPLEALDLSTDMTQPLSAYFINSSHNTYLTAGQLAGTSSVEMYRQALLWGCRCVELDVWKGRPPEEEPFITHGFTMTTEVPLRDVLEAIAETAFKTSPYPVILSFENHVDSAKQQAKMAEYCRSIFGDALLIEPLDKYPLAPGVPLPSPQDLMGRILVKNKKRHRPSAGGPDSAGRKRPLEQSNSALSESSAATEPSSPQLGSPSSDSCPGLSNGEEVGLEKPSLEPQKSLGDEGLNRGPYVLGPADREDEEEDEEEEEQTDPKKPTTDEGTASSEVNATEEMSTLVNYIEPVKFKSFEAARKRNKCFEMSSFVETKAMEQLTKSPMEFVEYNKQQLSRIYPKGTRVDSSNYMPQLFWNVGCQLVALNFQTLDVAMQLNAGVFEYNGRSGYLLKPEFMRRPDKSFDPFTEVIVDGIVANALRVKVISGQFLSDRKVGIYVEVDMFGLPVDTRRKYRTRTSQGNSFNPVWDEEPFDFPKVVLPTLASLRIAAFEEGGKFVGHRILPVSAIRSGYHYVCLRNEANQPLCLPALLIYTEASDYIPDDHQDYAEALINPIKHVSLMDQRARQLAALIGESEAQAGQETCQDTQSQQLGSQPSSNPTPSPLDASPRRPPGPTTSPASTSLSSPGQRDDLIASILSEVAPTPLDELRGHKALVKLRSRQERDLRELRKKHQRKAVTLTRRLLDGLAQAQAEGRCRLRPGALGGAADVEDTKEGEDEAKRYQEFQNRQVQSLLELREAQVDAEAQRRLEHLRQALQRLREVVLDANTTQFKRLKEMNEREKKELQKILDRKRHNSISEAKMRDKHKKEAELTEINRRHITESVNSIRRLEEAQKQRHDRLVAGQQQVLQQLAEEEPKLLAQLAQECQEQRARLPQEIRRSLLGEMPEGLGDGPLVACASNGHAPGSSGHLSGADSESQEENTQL
ADAM10 inh = inhibitors of human ADAM10; O14672; recombinant ADAM10, EDANS/DABCYL FRET peptide cleavage, 3 h; inhibition, % at 7 µM; hit rate 0.62% among 370,000;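 active = inhibition above a per-campaign cutoff equal to the mean of compounds falling between control-based bounds plus 3 SD, cut at about 20% in these data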;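 also: 0% = DMSO wells while the 100% control is not disclosed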
PLCg1 inh = PLC-gamma1 (human) inhibition, primary screen; hit rate 0.84% among 370,000; purified PLC-gamma1, fluorogenic substrate, fluorescence; P19174; AID 720700; inhibition, % at 12.2 µM; in the data active = inhibition above about 9.5%
ADAM17 inh = inhibitors of human ADAM17; recombinant ADAM17, EDANS/DABCYL FRET peptide cleavage; inhibition, % at 6.95 µM; hit rate 0.83% among 370,000; AID 720648;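 active = inhibition above the mean of compounds lying between control limits plus 3 SD, set per campaign, cut at about 8.5% in these data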;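 also: 0% = DMSO-only wells as the low control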
ADAM10 confirm = confirmation of inhibitors of human ADAM10; inhibition, % at 6.95 µM; shares compounds with ADAM10 inh; hit rate 1% among 2,100; ADAM10 QFRET peptide cleavage, EDANS fluorescence; AID 743208;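 active = inhibition above about 20% chosen separately for each screening run, limit read from the data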;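 also: 0% = DMSO wells and 100% = marimastat wells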
ADAM17 ctr = inhibits human ADAM17 in ADAM10 exosite counter-screen; shares compounds with ADAM10 inh; ADAM17 QFRET peptide cleavage, EDANS fluorescence; inhibition, % at 6.95 µM; hit rate 0.5% among 2,100; AID 743214;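 active = mean triplicate inhibition above the solvent-only control wells' mean plus 3 SD, cut at about 12% in these data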;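 also: 0% = DMSO wells and 100% = marimastat wells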
ADAM10 counter = counter-screen for ADAM17 exosite inhibitors: inhibitors of human ADAM10; shares compounds with ADAM17 inh; recombinant ADAM10, EDANS/DABCYL FRET peptide cleavage, 3 h; inhibition, % at 6.95 µM; hit rate 47% among 2,900;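 active = mean inhibition over the triplicate runs exceeds the activity threshold set in the earlier primary screen, cut at about 20% in these data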;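 also: 0% = DMSO wells and 100% = marimastat wells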
ADAM17 confirm = confirmation of inhibitors of human ADAM17. shares compounds with ADAM17 inh. recombinant ADAM17, EDANS/DABCYL QFRET peptide cleavage. inhibition, % at 6.95 µM. hit rate 65% among 2,900;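 active = mean inhibition across replicates above the hit cutoff set in the primary screen, cut at about 8.5% in these data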;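 also: 0% = DMSO wells and 100% = marimastat wells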
Numbers without * were called inactive; i = inactive; ? = inconclusive; . = no result shown. Shown are actives, neighbours in structure and some others; about 2.1% of the full set was active somewhere.

SMILES	Rce1 inh	PLCb3 inh	ADAM10 inh	PLCg1 inh	ADAM17 inh	ADAM10 confirm	ADAM17 ctr	ADAM10 counter	ADAM17 confirm
CCCCN1CC(COCc2ccccc2)Oc2cccc(OCCN3C(=O)[C@@H]4[C@H](C3=O)C3C=C[C@H]4C3)c2S1(=O)=O (some centres not stated)	.	1	26*	8	13*	7	2	44*	18*
Cc1ccc(S(=O)(=O)N2CCC(=O)N([C@H](COC(=O)Nc3ccccc3)Cc3ccccc3)CC2)cc1	.	3	20*	3	8.9*	3	1	19	13*
OC(c1cc(F)cc(Cl)c1)c1ncc(-c2ccc(Cl)cc2)[nH]1 (configuration not stated)	.	4	29*	5	17*	5	0	21*	11*
Cc1ccc(C2CN(C)C3(C(=O)Nc4ccccc43)C23COc2ccccc2C3=O)cc1 (configuration not stated)	i	1	27*	1	9.6*	7	3	35*	19*
C=CCC[C@H](Cc1ccc(F)cc1)C(=O)OC[C@H](Cc1c[nH]c2ccccc12)NC(=O)[C@@H](CC=C)CC(=O)N(CCO)Cc1ccccc1	.	2	27*	3	14*	9	3	40*	20*
COc1ccc(CCNC(=O)C(=O)N/N=C/c2cccs2)cc1OC	i	-1	10	2	0	.	.	.	.
C[C@H](CO)N1C[C@H](C)[C@@H](CN(C)C(=O)Nc2ccc(C(F)(F)F)cc2)Oc2c(NC(=O)Nc3ccccc3)cccc2C1=O	.	1	10	3	3	.	.	.	.
COc1cccc(NC(=O)CN(C)C(=O)CSc2nc(C)cc(C)n2)c1	.	-8	-14	2	-4	.	.	.	.
CCOc1ccc(NS(=O)(=O)c2ccc(OC)c(C)c2)cc1	i	2	13	8	3	.	.	.	.
CCCNC(=O)C1(C)CCCN(Cc2ccc(C(=O)OCC)o2)C1 (configuration not stated)	.	-1	-3	0	-2	.	.	.	.
Cn1nc(C(=O)N2CCN(C(c3ccccc3)c3ccccc3)CC2)c2ccccc2c1=O	i	-5	11	5	2	.	.	.	.
O=C(CNc1cc(S(=O)(=O)N2CCCC2)ccc1OCC(F)(F)F)Nc1ccc(SC(F)F)cc1	i	5	20*	3	16*	1	2	35*	20*
O=C(CSc1nnc(-c2ccc(Cl)cc2)n1Cc1ccco1)Nc1cccc2ccccc12	.	-2	-11	0	-1	.	.	.	.
C=CCN1C(=O)C(CC(=O)Nc2ccc(OCCC)cc2)N(CCCN2CCN(Cc3ccccc3)CC2)C1=S (configuration not stated)	i	-2	14	5	5	.	.	.	.
COC(=O)[C@H]1C[C@@]2(O)CN(S(=O)(=O)c3ccc(C)cc3)C[C@@]2(OC(=O)NCc2ccccc2)C[C@H]1C(=O)OC	.	0	-7	1	-4	.	.	.	.
CC1(C(=O)NCc2ccc(C(F)(F)F)cc2)CCN1Cc1cc2ccccc2o1 (configuration not stated)	.	1	24*	5	11*	2	0	15	7
OC(c1cccc(Cl)c1)c1ncc(-c2cccc(C(F)(F)F)c2)[nH]1 (configuration not stated)	.	2	29*	2	9.2*	2	1	23*	14*
CCCCCCN1CCN(C2CN(Cc3cn(Cc4cccc(Cl)c4)nn3)S(=O)(=O)C2)CC1 (configuration not stated)	.	3	-6	3	-3	.	.	.	.
Cc1ccc(S(=O)(=O)N2C[C@H]3n4c(=O)ccc(=O)n4C[C@H](OC(=O)NCc4ccccc4)[C@@]3(O)C2)cc1	.	5	-13	1	-6	.	.	.	.
Cn1c(N)c(C(=O)COC(=O)COc2ccc(Cl)cc2Cl)c(=O)n(C)c1=O	.	3	-1	2	2	.	.	.	.
Cc1ccc(-n2nnnc2CCl)cc1	i	-5	-14	-1	-3	.	.	.	.
CC(=NNC(=O)CSc1nnc(-c2ccc(C(C)(C)C)cc2)n1-c1ccccc1)c1cccc2ccccc12	.	-1	23*	0	8.9*	14	4	17	13*
Cc1ccccc1CN(CC(=O)Nc1cccc([N+](=O)[O-])c1)S(=O)(=O)c1ccc(Cl)cc1	i	4	21*	0	9.7*	8	3	35*	19*
CN(Cc1ccccc1)C(=O)c1cccc(NC(=O)Cc2ccc(NC(=O)C3CCCN(C(=O)CCc4ccccc4)C3)cc2)c1 (configuration not stated)	.	-2	3	-1	1	.	.	.	.
COC(=O)[C@@]12C[C@@H](CC(=O)NCc3cccc(C(F)(F)F)c3)C(=O)N(CCc3ccc(OC)c(OC)c3)C1=CCC(C)(C)C2	.	0	17	2	6	.	.	.	.
SMILES	Rce1 inh	PLCb3 inh	ADAM10 inh	PLCg1 inh	ADAM17 inh	ADAM10 confirm	ADAM17 ctr	ADAM10 counter	ADAM17 confirm
c1cc[n+](CCC[n+]2ccccc2)cc1	i	-4	6	-1	0	.	.	.	.
S=C(NCc1ccco1)Nc1ccc(Cl)cn1	i	-14	-1	-4	-4	.	.	.	.
COC(=O)[C@]12C[C@H](CC(=O)NCc3cccc4ccccc34)C(=O)N(Cc3ccco3)C1=C[C@H](C(C)(C)C)O[C@@H]2C	.	-2	24*	1	9.4*	8	3	32*	15*
COc1ccc(N2CC(C(=O)Nc3nc4ccc(S(C)(=O)=O)cc4s3)CC2=O)cc1 (configuration not stated)	i	-8	2	-1	-1	.	.	.	.
CCCCCCn1c(=O)n2n(c1=O)C[C@]1(OC(=O)NCc3ccccc3F)CN(S(=O)(=O)c3ccc(C)cc3)C[C@]1(O)C2	.	4	37*	7	14*	4	2	33*	16*
Cc1ccc(S(=O)(=O)NNC(=O)C(O)(c2ccccc2C)c2ccccc2C)cc1	i	2	2	-1	4	.	.	.	.
CCN1CCN(Cc2ccc(NC(=O)c3ccc(C)c(NC(=O)C(=O)c4c[nH]c5ccccc45)c3)cc2C(F)(F)F)CC1	i	-9	18	-10	7	.	.	.	.
CCCc1nc2ccccc2c(C(=O)OC(C)C(=O)NCc2ccc3c(c2)OCO3)c1CC (configuration not stated)	i	0	27*	3	10*	3	1	25*	12*
O=C1[C@H]2[C@@H](c3ccc(C(F)(F)F)cc3)N[C@]3(CCCN(Cc4ccc(C(F)(F)F)cc4)C3=O)[C@H]2C(=O)N1Cc1ccccc1	.	4	31*	1	13*	3	1	41*	24*
Cc1ccc(NC(=O)COC(=O)/C(=C/c2cccs2)c2cccs2)cc1S(=O)(=O)N(C)C	i	2	24*	5	15*	7	3	12	13*
O=C(CNc1ccc(C(F)(F)F)cc1)Nc1cccc(S(=O)(=O)N2CCCCC2)c1	.	-1	22*	-1	9.8*	7	2	54*	27*
Cc1ccc2cc(CCNS(=O)(=O)c3ccc(F)cc3)c(=O)[nH]c2c1C	i	2	-2	2	-1	.	.	.	.
COc1cc2c(cc1OC)CN(CC(=O)Nc1ccc(F)cc1F)CC2	i	-23	-10	-12	-5	.	.	.	.
COc1ccc(C(=O)OCC(=O)Nc2c(C)n(C)n(-c3ccccc3)c2=O)cc1OC	.	-8	-10	3	-10	.	.	.	.
Cc1nnc2sc(SCC(=O)N3CCC(C)CC3)nn2c1=O	i	-2	0	0	-6	.	.	.	.

Compound activity from PubChem.
